The whole screen tested about 63,000 compounds, of which about 1,100 (1.7%) were called active. The sample holds actives, similar compounds and a random draw of the others, so the mix is not that of the screen. Results with a measured potency or affinity are listed apart. A number with no mark means an inactive call.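 The calls were made as follows: active = compounds whose percent cytotoxicity in the single-dose primary screen, scaled between solvent and toxic-drug controls, exceeds 50; inactive = the rest.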

This assay is described as follows: cytotoxicity in KRAS-transformed pancreatic duct cells, primary screen, cell-based, fluorescence, HTS (AID 431).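 Also: 0% = DMSO solvent wells and 100% = doxorubicin-treated wells.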 Particulars: HPDE-C7K KRASV12 cells, Alamar Blue viability, 48 h; at 10 µM; hits give high values. (Resazurin is reduced to fluorescent resorufin, in cell work by metabolically active cells.)
In the case of `O=C(COc1nncc2ccccc12)NCCC1=CCCCC1`, the cytotoxicity was -7.1%.

Consider `COc1ccc(C2c3c(-c4cc(Cl)c(C)cc4O)n[nH]c3C(=O)N2Cc2cccnc2)cc1OC` (stereo unspecified), for which the cytotoxicity was 14.2%.

Turning to `CC1(C)Cc2c(c(N3CCOCC3)nc3snc(Br)c23)CO1`, the cytotoxicity is -11%.

For the molecule `Cn1c(NCC(O)c2ccccc2)nc2c1c(=O)n(Cc1ccc(Cl)c(Cl)c1)c(=O)n2C` (stereo unspecified), the cytotoxicity was 64.7% (active).

Turning to `COc1ccc(-c2nc3ccccc3s2)cc1O`, the cytotoxicity is -3.4%.

For the molecule `Cc1ccc(/C(O)=C2\C(=O)C(=O)N(c3cc(C)on3)C2c2cccc(Cl)c2)cc1` (stereo unspecified), the cytotoxicity is 55.9% (active).

For `COc1ccc(N=c2oc3cc(O)ccc3cc2C(=O)NCC2CCCO2)c(OC)c1` (stereo unspecified), the cytotoxicity is 53.8% (active).

Turning to `CCOC(=O)c1sc(Nc2nc3c(OC)cccc3s2)nc1C`, the cytotoxicity is 79.9% (active).

As to `Cc1ccc(-c2nn(C)c(=O)c3ccccc23)cc1CNC(=O)CN1CCOCC1`, the cytotoxicity was 4.3%.

Take `C=CCOn1c(=O)c(=O)n(OCc2ccccc2)c2ccccc21`: the cytotoxicity was -23.8%.

On to `O=C(NCc1ccco1)c1cnc2n(c1=O)CCS2`, for which the cytotoxicity is 8.6%.

Turning to `CCn1cc(/C=C(/C#N)S(=O)(=O)c2ccccc2)cn1`, the cytotoxicity is 2.3%.

Regarding `CCOC(=O)C1CCN(C(c2cccnc2)c2c(NC(=O)c3ccco3)sc(C)c2C)CC1` (stereo unspecified), the cytotoxicity is 82.5% (active).

Consider `COc1ccc(CCNC(=O)C2CCN(C(=O)N(C)C)CC2)cc1OC`, for which the cytotoxicity is -12.4%.

Take `Cc1nnc2ccc(N3CCN(c4cccc(C(F)(F)F)c4)CC3)nn12`: the cytotoxicity is 3.9%.

With `Cc1cc(C(=O)OCC(=O)N2CC(C)CC(C)C2)c(C)o1` (stereo unspecified), the cytotoxicity is -1%.

Turning to `O=C(Nc1ccc(N2CCOCC2)c(Cl)c1)c1c(F)c(F)c(F)c(F)c1F`, the cytotoxicity was 64.4% (active).

With `COc1cc(OC)cc(-c2nnc(SCC(=O)N3c4ccccc4Sc4ccccc43)o2)c1`, the cytotoxicity was -24.8%.

For the molecule `O=C(CSc1nnnn1C1CCCCC1)NCCc1ccccc1`, the cytotoxicity was 4.8%.

As for `CCC(=O)Nc1ccc(OC)cc1OC`, the cytotoxicity is -5.2%.

`COc1cc(-c2csc(C)n2)ccc1O`: the cytotoxicity was -3.1%.

With `CCOc1ccccc1NC(=O)Cn1nnc(C(=O)Nc2ccccc2Cl)c1N`, the cytotoxicity is 3.6%.

For `O=C(c1ccc(Cn2cc(Cl)cn2)cc1)N1CCN(c2ccccc2)CC1`, the cytotoxicity was 4.2%.

`O=c1c2ccccc2[nH]c(=S)n1CCN1CCN(Cc2ccccc2)CC1`: the cytotoxicity was 0.6%.

As for `Cc1cc2cc(CN(Cc3ccc4c(c3)OCO4)C(=O)c3ccco3)c(=O)[nH]c2cc1C`, the cytotoxicity is 22.5%.

As to `O=C(Nc1c(C(=O)NCc2ccco2)cnn1-c1ccccc1)c1cccc(F)c1`, the cytotoxicity was 7.2%.

As to `COc1cccc(N2CC(O)Cn3c2nc2c3c(=O)n(CCCc3ccccc3)c(=O)n2C)c1` (stereo unspecified), the cytotoxicity is 7.7%.

With `CC1=C(C)C(=O)NC(Nc2nc(C)c3cc(C)cc(C)c3n2)N1` (stereo unspecified), the cytotoxicity was 90.8% (active).

For `CC(C)c1ccc(NC(=O)C(c2ccccc2)N2CCN(C(=O)c3ccco3)CC2)cc1` (stereo unspecified), the cytotoxicity is -11.8%.

With `COc1cccc(C=NCCNC(=O)c2nonc2N)c1O`, the cytotoxicity is -2.1%.

Regarding `CCOC(=O)c1c(CN2CCN(C)CC2)n(C)c2cc(Br)c(OC)cc12`, the cytotoxicity is -8.5%.

`COc1cc(NC(=O)Nc2ccccc2OC)c(OC)cc1NC(=O)CN1CCCCC1`: the cytotoxicity is 48.5%.

Consider `CN1CCN(S(=O)(=O)c2ccc(NC(=O)c3cccs3)cc2)CC1`, for which the cytotoxicity is -16.7%.

As to `COc1cccc(N(CC(=O)NC(C)(C)C)C(=O)C2CSC(=O)C2)c1` (stereo unspecified), the cytotoxicity is -24.1%.

As for `CCc1cc2c(N3CCN(c4ccccc4)CC3)ncnc2s1`, the cytotoxicity is 91.1% (active).

In the case of `O=S(=O)(c1ccccc1)c1nc(-c2ccco2)oc1NCc1cccnc1`, the cytotoxicity was 14.5%.

Take `CCN(CC)S(=O)(=O)c1ccc(OC(C)C)nc1`: the cytotoxicity was -11.5%.

Regarding `COc1cccc(OCc2nc3ccccc3[nH]2)c1`, the cytotoxicity is 10.6%.

Turning to `C=CCn1c(N)c(C(=O)NCc2ccco2)sc1=S`, the cytotoxicity is 7.1%.

Regarding `Oc1ccccc1-c1nc(NCc2ccco2)c2ccccc2n1`, the cytotoxicity is 5.3%.

In the case of `CCC(C)OC(=O)c1[nH]c2c(c1C)C(=O)CC(c1ccc(N(C)C)cc1)C2` (stereo unspecified), the cytotoxicity was 4.6%.

On to `COc1ccc(-c2nnn(CC(=O)c3ccc4c(c3)OCCO4)n2)cc1OC`, for which the cytotoxicity is 0.3%.

`COc1ccc(N2CCN(C(=O)c3cn(C)c(=O)c4c3c3ccccc3n4C)CC2)cc1`: the cytotoxicity was 10.6%.

For the molecule `CCC(C)C(=O)Nc1c2c(nc3c1CCC3)CCCC2` (stereo unspecified), the cytotoxicity was -5.8%.

As for `COc1ccc(CCNC(=O)CSc2nnnn2-c2ccccc2OC)cc1OC`, the cytotoxicity was 6.4%.

`COc1ccc(C2NC(=O)NC(C)=C2C(=O)Nc2cc(C)ccc2C)cc1OC` (stereo unspecified): the cytotoxicity was 1.2%.

For `O=C(NCc1ccc(F)cc1)c1cc2n(n1)C(C(F)(F)F)CC(C1CC1)N2` (stereo unspecified), the cytotoxicity is -22%.

Regarding `CC(=O)c1cc2c(cc1NC(=O)CSc1nnc(C)s1)OCO2`, the cytotoxicity was 11.3%.

Regarding `CCc1cc(C(=O)Cc2ccc(F)cc2)c(O)cc1O`, the cytotoxicity was 50.9% (active).

`COc1ccc(C(C)(C)C)cc1NC(=O)Nc1ccc2c(c1)OCO2`: the cytotoxicity is 50.7% (active).

For `COC(=O)C1=C(C)NC2=C(C(=O)c3ccccc32)C1c1ccc(-c2ccc(C(=O)O)cc2)o1` (stereo unspecified), the cytotoxicity is 62.8% (active).

Consider `CCOC(=O)C(C)Oc1cccc2c(=O)n(CC(=O)N3CCN(C(=O)OCC)CC3)ccc12` (stereo unspecified), for which the cytotoxicity is -16.7%.

With `CCCCN(Cc1ccccc1)c1ncnc2nc[nH]c12`, the cytotoxicity is 6.8%.

With `CCCNS(=O)(=O)c1ccc(CCC(=O)N2CCOCC2)cc1`, the cytotoxicity is 3.7%.

For the molecule `CCOC(=O)C1=C(C)NC2=C(C(=O)c3ccccc32)C1c1cccnc1` (stereo unspecified), the cytotoxicity is 12.3%.

For `Cc1noc(C)c1CSc1ncnc2ccccc12`, the cytotoxicity is 18.6%.

Turning to `C/C=C/Cn1c(SCc2ccc(Cl)cc2)nc2c1c(=O)[nH]c(=O)n2C`, the cytotoxicity was 8.2%.

For `COc1ccc(C2N=C(Nc3ccc(C)cc3)Nc3nc(C)cc(=O)n32)cc1` (stereo unspecified), the cytotoxicity was 2.4%.

For the molecule `COc1cccc(C2=NOC(C(=O)NCc3ccc(F)cc3)C2)c1` (stereo unspecified), the cytotoxicity was 49.7%.

As to `COc1ccccc1NC(=O)N(CCN(C)C)Cc1cc2cc(C)ccc2[nH]c1=O`, the cytotoxicity was 19.6%.

With `O=S1(=O)Nc2c(ccc3cccnc23)-c2ccccc21`, the cytotoxicity was 86% (active).

In the case of `CSCC[C@@H](Nc1nc(-c2ccccc2)nc2c1oc1ccccc12)C(=O)O`, the cytotoxicity was 20%.

`CCN(CC)C(=O)Oc1ccc2c(=O)c(-c3ccc(OC)cc3)coc2c1`: the cytotoxicity is -3.7%.

`CCN(CCNC(=O)C1CCN(S(C)(=O)=O)CC1)c1ccccc1`: the cytotoxicity is -4.7%.

Regarding `COc1ccc(C(=O)Nn2c(SCC(=O)NCC3CCCO3)nc3ccccc3c2=O)cc1` (stereo unspecified), the cytotoxicity is -11%.

On to `COc1ccc(C2CC(C(F)(F)F)n3nc(C(=O)Nc4ccc5c(c4)OCO5)cc3N2)cc1` (stereo unspecified), for which the cytotoxicity was -10.9%.

`CCCCn1c(=N)n(CC(O)COc2cccc(C)c2)c2ccccc21` (stereo unspecified): the cytotoxicity is 50.9% (active).

In the case of `COCC(=O)n1nc(-c2ccccc2)nc1NCc1ccc(F)cc1`, the cytotoxicity was -6%.

On to `Cc1ccc2nc(SCC(=O)O)nc(C)c2c1`, for which the cytotoxicity is -14.7%.

As for `CCOc1ccc(C2=Nn3c(nnc3-c3ccc(OC)cc3)SC2)cc1`, the cytotoxicity was 40.7%.

Take `CN(C)c1ccc(C2CC(=O)NC3=C2C(=O)CC(C)(C)C3)cc1` (stereo unspecified): the cytotoxicity is -6.4%.
